Measured values taken from PubChem BioAssay (NCATS).
Activity calls are given as the source filed them. Calls come from the whole dose curve; as a rule, active = well fitted curve in the direction sought with a large enough effect; inconclusive = small, poorly fitted or top-dose-only effect, or another doubt; inactive = no such curve, though single readings can be large or run the other way.

Target: Guanine nucleotide-binding protein G(i) subunit alpha-1 (Homo sapiens) (UniProt P63096)
Assay: qHTS Assay for Inhibitors of RGS12 GoLoco Motif Activity (Green Fluorophore) (AID 879);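 note: negative values mean loss of peptide binding seen as reduced polarization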
Settings: Galphai1/FITC-RGS12 GoLoco peptide, fluorescence polarization; series mostly up to 57.1 µM
Description: Assay Overview: NIH Molecular Libraries Screening Centers Network [MLSCN] NIH Chemical Genomics Center [NCGC] MLSCN Grant: NS053754-01 Assay Provider: Siderovski, David P, University of North Carolina at Chapel Hill G-protein-coupled receptors (GPCRs) are major targets for drug discovery. The regulator of G-protein signaling (RGS)-protein family has important roles in GPCR signal transduction. RGS proteins contain a conserved RGS-box, which is often accompanied by other signaling regulatory elements. RGS proteins accelerate the deactivation of G proteins to reduce GPCR signaling; however, some also have an effector function and transmit signals. Combining GPCR agonists with RGS inhibitors should potentiate responses, and could markedly increase the agonist's regional specificity. The diversity of RGS proteins with highly localized and dynamically regulated distributions in brain makes them attractive targets for pharmacotherapy of central nervous system disorders. […] A complex of Gai1 and fluorescently labeled G-alpha-binding peptide (the "GoLoco motif") derived from RGS12 is incubated with library members. Inhibitors of the binding are detected by a decrease in the fluorescence polarization (FP) of the fluorophore. Protein was supplied by Prof. David Siderovski, University of North Carolina at Chapel Hill.
Assay Protocol: Reagents/Controls: Assay Buffer: 10 mM Tris-HCl, 150 mM NaCl, 0.1 mM GDP (prepared fresh), and 0.05% NP40 at pH 7.5. […] 10 nM FITC labeled peptide/50 nM protein in columns 1, 2, 5 - 48. Titration of unlabeled peptide control ([H][…][NH2], custom synthesized and HPLC-purified by Tufts University Core Facility) from 10 mM, then 1:2 dilution, 16-point in duplicate, pin-transferred to column 2, rows 1 to 32. Column 1 is neutral. FITC-labeled RGS12-GoLoco peptide was custom-synthesized and HPLC-purified by Michael Berne of Tufts University Assay Steps. Four uL of reagents were dispensed to 1536-well Greiner black solid-bottom plates. Compounds and controls (23 nL) were transferred via Kalypsys PinTool. The plates were incubated for 10 min at room temperature, and then read on ViewLux (Perkin-Elmer) High-throughput CCD imager using FITC polarization filter sets for the fluorescein-labeled decapeptide probe.During dispense, reagent bottles were kept submerged into 4 deg C water bath and all liquid lines were covered with aluminum foil to minimize probe and protein degradation. All screening operations were performed on a Kalypsys robotic system (Kalypsys, Inc., San Diego, CA) containing one RX-130 and two RX-90 anthropomorphic robotic arms.

Chain of Guanine nucleotide-binding protein G(i) subunit alpha-1 (Homo sapiens) (P63096 whole entry, looked up): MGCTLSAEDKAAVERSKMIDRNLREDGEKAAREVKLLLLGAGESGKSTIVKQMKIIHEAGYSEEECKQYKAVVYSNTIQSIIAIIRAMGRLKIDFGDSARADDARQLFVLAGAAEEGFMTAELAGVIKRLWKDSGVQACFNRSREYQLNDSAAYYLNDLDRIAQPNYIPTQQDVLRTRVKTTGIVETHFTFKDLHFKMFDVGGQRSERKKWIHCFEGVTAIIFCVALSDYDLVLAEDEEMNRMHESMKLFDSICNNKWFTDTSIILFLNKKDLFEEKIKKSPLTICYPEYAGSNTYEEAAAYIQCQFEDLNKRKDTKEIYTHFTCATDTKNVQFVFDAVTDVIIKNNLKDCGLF

| Structure (SMILES) | outcome |
| --- | --- |
| C=CCN1CCC2(C)c3cc(O)ccc3C[C@H]1[C@H]2C | inactive |
| CP(=O)(O)CCCN | inactive |
| N[C@@]1(C(=O)O)CC[C@H](C(=O)O)C1 | inactive |
| CN1[C@@H]2CC[C@H]1CC(O[C@@H](c1ccccc1)c1ccc(Cl)cc1)C2 (stereo not given in full) | inactive |
| N[C@H](C(=O)O)c1cc(=O)[nH]o1 | inactive |
| N[C@H](CCP(=O)(O)O)C(=O)O | inactive |
| C[C@H](N)Cc1cnc[nH]1 | inactive |
| O=C(Cc1ccc(Cl)c(Cl)c1)N1CCCC[C@H]1CN1CCCC1 | inactive |
| COc1ccc(-n2nc(C(F)(F)F)cc2-c2ccc(Cl)cc2)cc1 | inactive |
| COC(=O)N1CCN(C(=O)Cc2ccc(Cl)c(Cl)c2)[C@H](CN2CCCC2)C1 | inactive |
| CC[C@]1(C2=NCCN2)Cc2ccccc2O1 | inactive |
| COc1ccc(CCN)cc1O | inactive |
| Oc1ccc2c3c1O[C@H]1c4[nH]c5ccccc5c4C[C@]4(O)[C@H](C2)N(CC2CC2)CC[C@@]314 | inactive |
| CC(C)(C)c1o[nH]c(=O)c1C[C@H](N)C(=O)O | inactive |
| CN1C(=O)CCS(=O)(=O)[C@H]1c1ccc(Cl)cc1 | inactive |
| C[C@H](N)Cc1c[nH]c2ccc(OCc3cccs3)cc12 | inactive |
| Oc1ccc2c3c1O[C@H]1c4oc5ccccc5c4C[C@]4(O)[C@H](C2)N(CC2CC2)CC[C@@]314 | inactive |
| CN1CC[C@@]23CCCC[C@@H]2[C@@H]1Cc1ccc(O)cc13 | inactive |
| COc1ccc2[nH]cc(CCN(C)C)c2c1 | inactive |
| COc1cc(CCN)ccc1O | inactive |

| Structure (SMILES) | outcome |
| --- | --- |
| O=C1CC[C@@]2(O)[C@H]3Cc4ccc(O)c5c4[C@@]2(CCN3CC2CC2)[C@@H]1O5 | inactive |
| CCOC(=O)c1ncn2c1[C@H]1CCCN1C(=O)c1cc(OC)ccc1-2 | inactive |
| CN1CCN(c2ccc3ccccc3n2)CC1 | inactive |
| C[C@@H](Cc1ccc(OCC(=O)O)cc1)NC[C@H](O)c1cccc(Cl)c1 | inactive |
| N[C@@H](Cn1cc(I)c(=O)[nH]c1=O)C(=O)O | inactive |
| O=C1NCN(c2ccccc2)C12CCN(C[C@H]1COc3ccccc3O1)CC2 | inactive |
| c1ccc2c(c1)OC[C@@H](C1=NCCN1)O2 | inactive |
| N[C@H](CP(=O)(O)O)C(=O)O | inactive |
| COc1ccc(CNC(=O)/C=C\c2ccc3[nH]cc(CCN(C)C)c3c2)cc1 | inactive |
| N#CC(C#N)=Cc1ccc([N+](=O)[O-])c(O)c1 | inactive |
| C[C@H](N)Cc1c[nH]c2ccc(O)cc12 | inactive |
| CNc1ccc2oc(C[C@H]3O[C@]4(CC[C@H]3C)O[C@H]([C@H](C)C(=O)c3ccc[nH]3)[C@H](C)C[C@H]4C)nc2c1C(=O)O | inactive |
| Cc1o[nH]c(=O)c1C[C@H](N)C(=O)O | inactive |
| C=C(C)[C@H]1CN[C@H](C(=O)O)[C@@H]1CC(=O)O | inactive |
| C=CCN1CC[C@@]23c4c5ccc(O)c4O[C@H]2/C(=N\N=C2/CC[C@@]4(O)[C@H]6Cc7ccc(O)c8c7[C@@]4(CCN6CC=C)[C@@H]2O8)CC[C@]3(O)[C@@H]1C5 | inactive |
| N[C@H](CCCCCP(=O)(O)O)C(=O)O | inactive |
| C/C(O)=C(/C#N)C(=O)Nc1cc(Br)ccc1Br | inactive |
| COC(=O)c1cc2c(cn1)[nH]c1ccccc12 | inactive |
| CC(C)[C@@]1(NC(=O)[C@@H]2C[C@H]3c4cccc5[nH]cc(c45)C[C@@H]3N(C)C2)O[C@@]2(O)[C@H]3CCCN3C(=O)[C@H](Cc3ccccc3)N2C1=O | inactive |
| CN(C(=O)Cc1ccc(Cl)c(Cl)c1)[C@@H](CN1CCCC1)c1cccc(OCC(=O)O)c1 | inactive |
